Bioassay records (PubChem BioAssay)
GLP-1R inv ag = GLP-1 receptor (human) inverse agonism. actives 1.6% (n = 410,000). P43220. HEK293 GLP-1R CRE-luciferase, luminescence, 24 h; GLP-1R form is constitutively active. Potency, µM (doses to about 38.3 µM), for the others: at the highest dose activity change, negative = inhibition, most hits filed as inhibitors; also: % is scaled to controls: 0 for no effect and ±100 for the full control effect; nearly all actives have a fitted effect of over 55% in size
Target sequence (P43220 whole entry, looked up): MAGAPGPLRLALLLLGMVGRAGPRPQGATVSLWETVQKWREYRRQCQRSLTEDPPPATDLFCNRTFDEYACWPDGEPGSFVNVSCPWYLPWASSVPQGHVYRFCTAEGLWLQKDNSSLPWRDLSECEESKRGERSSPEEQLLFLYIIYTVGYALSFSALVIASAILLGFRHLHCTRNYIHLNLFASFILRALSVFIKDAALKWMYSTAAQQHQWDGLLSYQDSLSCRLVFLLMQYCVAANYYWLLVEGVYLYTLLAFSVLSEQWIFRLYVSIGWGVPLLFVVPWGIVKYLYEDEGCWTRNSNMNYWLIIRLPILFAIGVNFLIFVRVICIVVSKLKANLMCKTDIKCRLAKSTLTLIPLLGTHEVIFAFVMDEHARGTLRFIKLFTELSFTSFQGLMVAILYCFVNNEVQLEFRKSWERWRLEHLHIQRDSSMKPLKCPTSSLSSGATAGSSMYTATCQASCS
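Inverse agonism was detected as reduced cAMP-driven luciferase luminescence after 24 h compound treatment. The cells were HEK293 clones expressing constitutively active human GLP-1R with the reporter. Reporter-only and GPR119 cell lines served as counterscreen controls.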
ClpP mod = qHTS Assay for Activators of ClpP | Potency, µM (top dose mostly 57.5 µM), inactives show at the highest dose activity change, negative = active | AID 651965, 2013 | purified B. subtilis ClpP, FRET peptide cleavage, 20 min | actives 1.9% (n = 340,000) | ATP-dependent Clp protease proteolytic subunit (Bacillus subtilis (strain 168)), P80244; active = well fitted falling curve with a large enough effect; inconclusive = small, poorly fitted or top-dose-only effect; inactive = no such curve, though single readings can be large or run the other way; also: the source files actives as falling curves though it sought activators and does not explain the sign; nearly all actives have a fitted effect of over 65% in size
Target sequence (P80244 whole entry, looked up): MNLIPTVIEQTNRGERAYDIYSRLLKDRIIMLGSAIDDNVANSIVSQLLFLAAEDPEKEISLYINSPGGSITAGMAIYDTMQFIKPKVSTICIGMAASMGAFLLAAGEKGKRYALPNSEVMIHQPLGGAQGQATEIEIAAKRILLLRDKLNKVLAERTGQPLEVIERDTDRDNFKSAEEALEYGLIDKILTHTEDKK
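Purified B. subtilis ClpP, 10 microg/mL final in Tris/HCl pH8 with KCl, BSA, glycerol and Tween-20, cleaved an Abz/nitrotyrosine-quenched decapeptide. Fluorescence (ex 320, em 430) was read at 0 and 20 min at room temperature. Delta was normalized to 5.8 microM ADEP and DMSO/no-enzyme controls.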
GLP1R ag = GLP-1 receptor (human) agonism; Potency, µM (top dose mostly 45.6 µM), inactives show at the highest dose activation, most hits filed as activators; AID 624172; HEK293 GLP-1R CRE-luciferase, luminescence, 4-6 h; cells express a hypersensitive GLP-1R form; P43220; actives 0.007% (n = 380,000); also: % of control where 0% means no effect
HEK293 tox = cytotoxicity counter-screen for GLP-1 receptor inverse agonists; HEK293 cAMP-luciferase reporter cells, luminescence, 24 h; actives 0.13% (n = 410,000); Potency, µM (series often up to 38.3 µM), without a hit: top-dose activity change, negative = inhibition, most hits filed as inhibitors;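 also: loss of luciferase light is scored as toxicity; % is scaled to controls: 0 for no effect and ±100 for the full control effect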
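MLSMR compounds, 24 hr on cells at 37 deg C/5% CO2; luminescence after luciferase reagent (12 min RT). Inhibition counted as the undesired cytotoxic outcome.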
Starred values were filed as active, the others as inactive; ? = inconclusive; . = no result given; ! = not confirmed by another sample; [ ] = another dose, or the depositor's remark. Hits are enriched below; roughly 3.2% of the tested compounds scored in any of these assays. Unless noted, calls follow the shape of the dose curve; as a rule, active = well fitted curve in the direction sought with a large enough effect; inconclusive = small, poorly fitted or top-dose-only effect, or another doubt; inactive = no such curve, though single readings can be large; an effect the other way counts as inactive or inconclusive. Potency is read from the fitted curve at half-maximal effect.

SMILES | GLP-1R inv ag | ClpP mod | GLP1R ag | HEK293 tox
CCN(CC)S(=O)(=O)c1cccc(C(=O)Nc2cc(C)cc(C)c2)c1 | 2µM* | -3% | 4% | 10%
Cc1cc(C)cc(NC(=S)NC(=O)Cc2ccccc2)c1 | ? | . | 22% | ?
COc1nc(-c2ccc(C)cc2)ccc1-c1noc(-c2ccccc2Br)n1 | 1% | 20% | . | 5%
COc1ccc(S(=O)(=O)Nc2cc3c(cc2NCc2ccccc2)n(C)c(=O)n3C)cc1OC | 1% | 51% | . | -22%
O=c1[nH]c(=O)n(Cc2ccccc2)c2nc(-c3ccco3)cc(C(F)(F)F)c12 | 56% | 14µM* | 15% | 20%
O=S(=O)(c1ccc(Br)cc1)N1CCN(c2nc(-c3ccccc3)nc3ccccc23)CC1 | . | -14% | . | .
O=c1c2ccccc2sn1-c1cccc(Cl)c1 | ? | -1% | -3% | ?
O=C(CN1CCN(CC(=O)Nc2ccc(OCc3ccccc3)cc2)CC1)Nc1ccc(F)cc1 | 8.9µM* | 2% | 8% | -18%
COc1ccc(-c2ccc(NS(=O)(=O)c3cc(C)c(C)cc3C)cc2)nn1 | 5% | -2% | . | -2%
O=C1C=CC2(C=C1)O[C@H](Cc1ccccc1)[C@@H](Cc1ccccc1)O2 | ? | 1% | -36% | 2µM*
COc1ccc(CCC(=O)Nc2ccc(Cl)c(S(=O)(=O)N3CCCC3)c2)cc1 | 10µM* | -2% | -4% | -4%
CCCCC[C@H]1CN(CCc2ccccc2)C(=O)[C@@H]1CC(=O)NCc1ccc(OC)cc1 | ? | 1% | 3% | -26%
CC(C)(CNC(=O)c1sc2cc(Cl)ccc2c1Cl)N1CCOCC1 | 10µM* | 1% | 31% | 5%
COC(=O)Cn1c(=NC(=O)c2cc(-c3cccs3)nc3ccccc23)sc2cc(S(N)(=O)=O)ccc21 | 0% | ? | -26% | 30%
CC(C)(Cc1ccc(O)cc1)NC(=O)SCc1ccccc1 | 13µM* | 0% | 13% | 3%
CC1CCCN(C(=O)c2cc3ccc4cccnc4c3[nH]2)C1 (centres undefined) | 6.3µM* | -2% | . | -2%
CC(Nc1oc(-c2ccco2)nc1C#N)c1ccccc1 (centres undefined) | 5% | 7.9µM* | ? | -4%
COc1ccc2oc(C(=O)OCC(=O)N(C)c3c(N)n(Cc4ccccc4)c(=O)[nH]c3=O)c(C)c2c1 | 2% | -29% | 4% | -5%
Cc1ccc(N2C(=O)N(CC(=O)Nc3ccc(C)cc3C)C(=O)C2C)cc1 (centres undefined) | ? | 1% | 4% | -2%
CCN1CCN(C(=S)Nc2ccc3nc(N4CCN(CC)CC4)cc(C)c3c2)CC1 | 0% | ? | -2% | ?
N#CCCCC#Cc1ccc2c(c1)COc1c3ccccc3nn1-2 | 2.5µM* | -3% | -4% | 6%
Cc1cccc2nc(-c3cccnc3)c(Nc3ccc(C(C)C)cc3)n12 | 10µM* | 4% | . | -14%
Cn1c(N=Nc2ccccc2)nc2ccccc21 | 4.5µM* | -2% | -20% | 10µM*
CCOC(=O)c1[nH]c2ccc(F)cc2c1NC(=O)CN1CCN(C/C=C/c2ccccc2)CC1 | ? | ? | -17% | ?
CC(C)(C)c1cc(Cl)ccc1OCCOCCN1CCCC1 | ? | . | 4% | ?
SMILES | GLP-1R inv ag | ClpP mod | GLP1R ag | HEK293 tox
O=C(CN(Cc1ccco1)S(=O)(=O)c1ccccc1)N/N=C/c1cccc(O)c1 | ? | -2% | 4% | 19%
O=S(=O)(c1cccnc1)N1CCN(c2nc(-c3cccs3)nc3ccccc23)CC1 | . | 32µM* | . | .
CCCCN1CC(c2nc3ccccc3n2CCCCOc2cc(C)ccc2C)CC1=O (centres undefined) | ? | -2% | . | 0%
CCCCC[C@H]1CN(Cc2ccccc2)C(=O)[C@@H]1CC(=O)NCc1ccccc1 | 10µM* | 2% | -4% | -24%
COc1ccc(-c2nn(-c3ccccc3)cc2C(=O)Nc2nccs2)cc1 | ? | -2% | -2% | ?
CCc1ccc(-n2nc(CO)c(C(=O)NCc3cccnc3)n2)cc1 | ? | ? | . | -4%
CCOC(=O)C1(Cc2cccc(OC)c2)CCN(Cc2ccc(OC)c(OC)c2)CC1 | ? | . | 5% | -18%
Cc1ccc(-n2nc(CO)c(C(=O)NCc3cccnc3)n2)cc1C | ? | 16µM* | . | -36%
CCCOC(=O)C1=C(C)NC2=C(C(=O)CC(C)(C)C2)C1c1ccc(N(C)C)cc1 (centres undefined) | -26% | -5% | 2% | -16%
CN1C(=O)[C@H]2[C@@H](c3ccc(C(F)(F)F)cc3)N[C@]3(CCCN(Cc4ccc(Cl)cc4)C3=O)[C@H]2C1=O | 11µM* | 2% | 0% | -32%
O=C1c2ccsc2SCCN1Cc1cccc(Cl)c1 | 13µM* | 1% | 5% | -13%
C#C[C@]1(O)CCC2C3CCC4=CC(=O)CC[C@@H]4C3CC[C@@]21C (some centres undefined) | 2% | 4% | 11% | 7%
CC(C)c1ccc(NC(=O)c2cc(S(=O)(=O)NC3CCCCC3)ccc2F)cc1 | ? | -1% | . | -12%
Cc1cccc(CN2C(=O)N(c3ccc(C(C)C)cc3)S(=O)(=O)c3ccccc32)c1 | ? | 0% | 0% | 9%
CCOc1ccc(S(=O)(=O)N2CCC(C(=O)N3CCN(c4ccccc4F)CC3)CC2)cc1C | 5.6µM* | -1% | 2% | 10%
CCCCc1nc(N2CCOCC2)c(C#N)c2c1COC(C)(C)C2 | ? | 28µM* | 0% | 18%
Cc1ccc(C)c(N2CCN(C(=O)C3CCN(S(=O)(=O)c4c(C)noc4C)CC3)CC2)c1 | 11µM* | 0% | 1% | -14%
CC(C)(C)c1ccc(Oc2cccc(C3CC(=O)C(C4NCCc5ccccc54)C(=O)C3n3cncn3)c2)cc1 (centres undefined) | 6.3µM* | -3% | -5% | -22%
COC(=O)c1cc(C(=O)N2CCN(c3ccccc3OC)CC2)cc([N+](=O)[O-])c1 | 1µM* | . | 22% | ?
O=C(c1cc2cc(F)ccc2[nH]1)N1CCN(c2cccc(Cl)c2)CC1 | -7% | 4% | -4% | 0%
C=CCn1c(-c2csc(-c3ccc(Cl)cc3)n2)n[nH]c1=S | ? | -11% | -25% | 3.5µM*
COC(=O)c1ccc(CSc2nc3c([nH]c4ccccc43)c(=O)n2-c2cccc(OC)c2)o1 | ? | -13% | -2% | -3%
Cc1ccc2oc(=O)c3cc(C(=O)Nc4ccc(F)cc4F)sc3c2c1 | 6% | -2% | 0% | -12%
Cc1ccc(CNC(=O)c2cc(-c3ccccc3C)nn2CC2CC(c3cccnc3)=NO2)cc1 (centres undefined) | 16% | 1% | -1% | 0%
N#CC1(C#N)C(c2ccccc2)OC23CCCCC2C1(C#N)C(=N)O3 (centres undefined) | 12% | 14µM* | -5% | 15%[1.53 µM]
O=C(COc1ccccc1)NNC(=O)COc1ccc([N+](=O)[O-])cc1 | 6% | . | 0% | -2%
Cc1ccc(C2CC(c3cccs3)=NN2C(=O)CSC2=NCCS2)cc1 (centres undefined) | 4.5µM* | 4% | -2% | -5%
